Experimental data reported in PubChem BioAssay AID1578 (Sanford-Burnham Center for Chemical Genomics, 2009).
Among all 290,000 compounds or so, about 3,000 (1%) were called active. No stated cut-off is given here; in the data, active means inhibition mostly above about 36% (no sharp cut-off); inactive means mostly below about 34%. Only a selection was taken, and actives are over-represented in it overall.

Experiment: inhibition of NOD1-driven NF-kB reporter – cell-based, luminescence, uHTS, primary screen (AID 1578);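 further: HEK-293T reporter cells stimulated with the NOD1 agonist gamma-tri-DAP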
Conditions: NOD1-driven NF-kB luciferase reporter cells, at 4 µM, active compounds read high

Row | Compound | inhibition
1 | Cc1ccc(C)c(OC(=O)c2ccncc2)c1 | 54.5% (active)
2 | CCO[C@H]1OC(C(=O)N2CCN(C)CC2)=C[C@@H](C)[C@@H]1CCCO | -35.3% (inactive)
3 | COc1ccc(CNC(=O)C(c2cccs2)N(Cc2ccco2)C(=O)Cc2cccs2)cc1 (stereo not drawn) | 23.3% (inactive)
4 | COC(=O)c1cc(C(=O)c2ccccc2)n2c(=O)/c(=C\N(C)C)sc12 | -11.3% (inactive)
5 | CCn1c(C)c(C(C)=O)cc(C#N)c1=O | -4.6% (inactive)
6 | COC(=O)N/N=C/c1ccc([N+](=O)[O-])s1 | -14.7% (inactive)
7 | O=C1N/C(=N/S(=O)(=O)c2ccccc2)S/C1=C/c1cccnc1 | -12.1% (inactive)
8 | Cc1ccc2c(c1)Oc1ccc(NC(=O)CCCl)cc1C(=O)N2 | 0.2% (inactive)
9 | CC(C1CC1)N(Cc1ccccc1)C(=S)Nc1ccccc1Cl (stereo not drawn) | -9.7% (inactive)
10 | COc1cc(NC(C)=O)ccc1-c1cc2ccccc2oc1=O | 34.7% (inactive)
11 | O=C(Nc1nnc(-c2ccccc2)o1)C1CCCCC1 | -11.8% (inactive)
12 | COCCN1Cc2cccc(C(=O)Nc3cccc(-c4nc5ccccc5[nH]4)c3)c2C1=O | -5.5% (inactive)
13 | COc1ccc(-c2noc(CCC(=O)NCCc3ccccc3)n2)cc1OC | -7.8% (inactive)
14 | COCCn1c(=S)[nH]c2cc(C(=O)N3CCN(Cc4ccc5c(c4)OCO5)CC3)ccc2c1=O | -2.2% (inactive)
15 | C=CCNC(=O)/C(C#N)=C/c1ccc(OS(=O)(=O)c2ccc(C)cc2)c(OC)c1 | 10% (inactive)
16 | C(=N\Nc1nc2ccccc2[nH]1)/c1ccncc1 | -22% (inactive)
17 | Cc1ccc(NS(=O)(=O)c2c(C)[nH]c(C)c2C(=O)N2CCCCC2)cc1F | -24.4% (inactive)
18 | Cc1ccc(-c2nc(N3CCOCC3)sc2C(=O)N2CCOCC2)cc1 | -12.2% (inactive)
19 | COC(=O)CCc1ccc(O)cc1 | -24% (inactive)
20 | CCNS(=O)(=O)c1ccc(CCC(=O)Nc2cc(Cl)ccc2Oc2ccccc2)cc1 | 34% (inactive)
21 | O=c1nc(SCc2ccc(Cl)cc2)nc(-c2ccccc2)[nH]1 | -3.2% (inactive)
22 | Cc1ccc2c(c1)c(N=O)c(O)n2Cc1ccc(Cl)cc1 | 31.7% (inactive)
23 | C=C(C)CN(CC)c1nc(N)c2c(N)nc3c(c2c1C#N)CC(=O)N3C12CC3CC(CC(C3)C1)C2 | -11.3% (inactive)
24 | NC(=O)c1ccccc1NC(=O)c1ccccc1S(=O)(=O)c1ccccc1[N+](=O)[O-] | -18.3% (inactive)
25 | O=C(COc1ccc2ccc(=O)oc2c1)Nc1ccc(CCO)cc1 | -6% (inactive)

Row | Compound | inhibition
26 | C=CCOc1ccccc1C(=O)/C=C1/C(=O)Nc2ccccc21 | 37.3% (active)
27 | Cc1ccc(F)cc1CNC(=O)c1cc(COc2ccc3ncccc3c2)on1 | 59.8% (active)
28 | O=C1N(c2ccccc2)C[C@@H]2C[C@@H](c3cccc4c3OCO4)N3CCC[C@@]123 | -27.6% (inactive)
29 | Cc1ccc(NC(=O)c2sc(C)nc2C)c(C)c1 | -0.8% (inactive)
30 | CC(C)N(Cc1ccccc1)C(=S)Nc1ccccc1F | -3.5% (inactive)
31 | CC(=O)Nc1ccc(S(=O)(=O)N2CCCC2C(=O)Nc2ccc3c(c2)OCCO3)cc1 (stereo not drawn) | -17.3% (inactive)
32 | Cc1c(NC(=O)CC(=O)Nc2c(C)n(C)n(-c3ccccc3)c2=O)c(=O)n(-c2ccccc2)n1C | 14.4% (inactive)
33 | O=C(Nc1nnc(C(F)(F)F)s1)c1ccc(Br)s1 | 84% (active)
34 | O=C(/C=C/c1cccc(C(F)(F)F)c1)Nc1cccc(C(F)(F)F)c1 | 75.5% (active)
35 | CSC(=Nc1ccc(Cl)cc1)N[n+]1ccccc1 | -6.8% (inactive)
36 | Cc1cccc(Nc2ncnc3ccc(Br)cc23)c1 | 42.4% (inactive)
37 | O=Cc1s/c(=N\S(=O)(=O)c2ccccc2)n(CCCCl)c1Cl | 17.3% (inactive)
38 | Cc1ccc(-c2cn3nc(C)c(C)nc3n2)cc1 | 46.8% (inactive)
39 | COc1ccc(CC(=O)N/N=C\c2cc(Br)c(O)c(Br)c2)cc1 | 17% (inactive)
40 | Cc1cccc(-c2oc3ccccc3c2C#CCCO)c1 | -12.5% (inactive)
41 | CCN(CC)c1ccc(NC(=O)CN2C(=O)CC(C)(C)S(=O)(=O)c3ccccc32)c(C)c1 | -6.7% (inactive)
42 | COc1ccc(/C=C2/SC(=S)N(CCCC(=O)Nc3ccccc3C(=O)O)C2=O)cc1 | 34.1% (inactive)
43 | Nc1ccc(N=Nc2ccccc2)c2cccnc12 | -3.3% (inactive)
44 | Cc1ccc(Nc2n[nH]c(C)c2[N+](=O)[O-])cc1 | -38.4% (inactive)
45 | COc1ccccc1NC(=O)Cc1coc2cc(C)ccc12 | -17.5% (inactive)
46 | COc1cccc(N(C(=O)c2ccco2)C(C(=O)NC2CCCC2)c2ccc(N(C)C)cc2)c1 (stereo not drawn) | -6.7% (inactive)
47 | Cc1cc(C)c(S(=O)(=O)c2ccccc2)c(OC(=O)c2c(F)cccc2F)n1 | -38.9% (inactive)
48 | O=C1NC(=S)S/C1=C/c1ccc(N2CCOCC2)o1 | 27.5% (inactive)
49 | COc1ccc(Cc2nnc(NC(=O)c3cccc(F)c3)s2)cc1OC | -8% (inactive)
50 | CCC(=O)Nc1cccc(C2=NOC3(C2)C[C@H](C(N)=O)N(C(=O)Cc2ccc([N+](=O)[O-])cc2)C3)c1 (stereo partly drawn) | 0% (inactive)

Row | Compound | inhibition
51 | CCOC(=O)C1CCN(C(=O)CCCn2nc(C)c3c(C)n(-c4ccc(C)cc4)nc3c2=O)CC1 | -4.8% (inactive)
52 | COC(=O)C(CCSC)NS(=O)(=O)c1ccc(Cl)cc1 (stereo not drawn) | -19.4% (inactive)
53 | COc1cc(SC)ccc1C(=O)Nc1nccs1 | -52.4% (inactive)
54 | COc1ccc2ccccc2c1CNCc1ccc(C)cc1 | -32.1% (inactive)
55 | CCCCC(CC)C(=O)Nc1cc(=O)[nH]c2nc3ccccc3n12 (stereo not drawn) | -1.4% (inactive)
56 | CCOC(=O)c1c(-c2ccc(C)cc2)csc1NC1=NS(=O)(=O)c2ccccc21 | 24% (inactive)
57 | O=C(N/N=C/c1ccc([N+](=O)[O-])o1)c1ccc(O)cc1 | 6.8% (inactive)
58 | Cc1ccc(C(=O)NS(=O)(=O)c2ccc(C)cc2)cc1 | -2.7% (inactive)
59 | COc1ccc(OCc2ccc(C(=O)O)cc2)cc1 | -70.3% (inactive)
60 | O=C(Nc1cccc(Cl)c1)N(Cc1nc2ccccc2c(=O)[nH]1)Cc1cccs1 | -26.5% (inactive)
61 | COC(=O)c1ccccc1NC(=O)CN1CCN(Cc2ccccc2)CC1 | 1.4% (inactive)
62 | O=S(=O)(NCc1ccco1)c1ccc(Cl)nc1 | -15.7% (inactive)
63 | Cc1ccc(S(=O)(=O)NC2CC2)s1 | 45.4% (active)
64 | CC(C)Nc1nnc(SCC(=O)Nc2ccc3c(c2)C(=O)c2ccccc2C3=O)s1 | 83.7% (active)
65 | Cn1c(N)c(C(=O)COC(=O)c2ccc(Cl)c(S(=O)(=O)N3CCCC3)c2)c(=O)n(C)c1=O | 14.5% (inactive)
66 | O=C(C[n+]1cc(Br)cc(Br)c1)c1ccc(Cl)cc1 | -7.2% (inactive)
67 | O=C(O)c1cccc(-c2nc3ccccc3[nH]2)c1 | 61.9% (active)
68 | O=C(COn1nnc2ccc(C(F)(F)F)cc21)Nc1c(Cl)cccc1Cl | -17.9% (inactive)
69 | COc1ccc(N(C(=O)Cn2nnc(-c3ccc(F)cc3)n2)C(C)C(=O)NC2CCCC2)cc1OC (stereo not drawn) | 10.1% (inactive)
70 | CCN(CC(=O)NC(C)(C)C)C(=O)COc1c(Cl)cc(Cl)c2ccc(C)nc12 | 49.3% (active)
71 | CNC(=O)Nc1cccc(C(F)(F)F)c1 | -23% (inactive)
72 | CC(=O)N1CN(Cc2ccccn2)Cc2c1sc1c2CCCC1 | -11.9% (inactive)
73 | O=C(CSc1nnc(CNC(=O)c2cccs2)o1)Nc1ccc(Br)cc1 | -31.8% (inactive)
74 | Cc1ccc(S(=O)(=O)NC(CN2CCOCC2)=NCCNS(=O)(=O)c2ccccc2)cc1 | 31.6% (inactive)
75 | CCN1C(=O)CSc2ccc(C(=O)NCc3ccco3)cc21 | -21.5% (inactive)

Row | Compound | inhibition
76 | CC(=O)Nc1nc(-c2ccc3c(c2)OCO3)cs1 | 1.1% (inactive)
77 | COCC(=O)OC/C(O)=C(\C#N)c1nc2ccccc2[nH]1 | 66.5% (active)
78 | CCOC(=O)c1cnc2ccc(C(=O)OC)cc2c1Nc1ccc(C(=O)O)cc1 | -16.9% (inactive)
79 | O=C(O)c1cccc(Nc2ccnc(Nc3cccc(C(=O)O)c3)n2)c1 | 38.5% (active)
80 | Cc1nc(-c2cccc(NC(=O)c3ccco3)c2)cs1 | -30.5% (inactive)
81 | COc1ccccc1OC(=O)C1CC(=O)N(c2ccc(Cl)cc2)C1 (stereo not drawn) | -7.8% (inactive)
82 | CC(C)CCn1c(O)c(N=NC(=O)c2ccco2)c2ccccc21 | 24.4% (inactive)
83 | O=C1/C(=C/c2cccc([N+](=O)[O-])c2)CSc2ccc(Cl)cc21 | -12% (inactive)
84 | COc1cccc(CNC(=O)CCC(=O)N2CCSc3ccccc32)c1OC | 5.1% (inactive)
85 | Nc1cc(-c2ccc(Br)cc2)nn1Cc1ccccc1 | 46.7% (active)
86 | CCCCCCc1cc2cc(S(=O)(=O)c3ccc(C)cc3)c(=O)oc2cc1O | -36.3% (inactive)
87 | CCOC(=O)c1ccc(Cl)c(NC(=O)c2ccc(-c3ccccc3)cc2)c1 | 104% (active)
88 | CCCCN(CC)S(=O)(=O)c1ccc2c(c1)n(C)c(=O)c(=O)n2C | -6% (inactive)
89 | CC1(O)CC(c2ccc(Cl)cc2)=NN1C(=O)c1ccc([N+](=O)[O-])cc1 (stereo not drawn) | 92.3% (active)
90 | CCSc1nc(N)nc(-c2cccs2)c1C#N | -29% (inactive)
91 | CC(C)(CO)NS(=O)(=O)c1ccc2c(c1)oc(=O)c1cc(S(=O)(=O)NC(C)(C)CO)ccc12 | -6.5% (inactive)
92 | Cc1cccc(NS(=O)(=O)c2cccc(C(=O)Nc3cccc(C(=O)O)c3)c2)c1 | -23.8% (inactive)
93 | CC(CN1CCOCC1)OC(=O)c1ccccc1 (stereo not drawn) | -4.8% (inactive)
94 | Cc1cc(=O)oc(C)c1C(=O)OCC(=O)c1ccc(Cl)c(Cl)c1 | -32.3% (inactive)
95 | N#CN=C(c1ccccc1)c1ccccc1 | -20.8% (inactive)
96 | CC(=O)Nc1ccccc1C(F)(F)F | 5.2% (inactive)
97 | CN(C[C@H](CC1CCCCC1)N(C[C@H](Cc1ccccc1)N(CCc1ccccc1)N=O)N=O)N=O | -18.5% (inactive)
98 | NC1=NC(=O)/C(=C/c2cn(CCC(=O)O)nc2-c2ccc(Cl)cc2)S1 | -34.5% (inactive)
